Drawing on PubChem BioAssay (NCI), this text covers growth for 16 compounds.

About 83,000 compounds went through this panel and 20% of them were active in at least one assay; those are over-represented in the sample as a whole.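 Values shown are percent growth following 48 h exposure of cells in 96-well plates to a single concentration of compound; below 10 was considered active.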 Unmarked numbers belong to inactive results. Active and inactive are the calls of the source.

Test systems include NCI-H23 lung; NCI-H226 lung; HOP-62 NSCLC; NCI-H460 lung; NCI-H522 lung; 786-0 renal; COLO 205 colon; A549/ATCC NSCLC.
Holding throughout (experiment): NCI-60 one-dose screen, 48 h (100 = growth as untreated, 0 = no growth, -100 = all killed)
What all share (conditions): 10 µM

Take `O=C(N/N=C/c1c(Cl)cccc1Cl)c1ccccc1Nc1cccc(C(F)(F)F)c1`: the growth in the assay with NCI-H23 lung was 102%; in the assay on NCI-H226 lung, 99.4%; with HOP-62 NSCLC, 111%; in the assay on NCI-H460 lung, 88.6%; in the assay with NCI-H522 lung, 84.9%; with 786-0 renal, 102%. Moreover, the growth with COLO 205 colon was 126%.

For `CC(=O)Nc1ccc(S(=O)(=O)N/N=C(\C)c2ccc(C)cc2C)cc1`, the growth is 105% with NCI-H23 lung; 107% with NCI-H226 lung; 100% with HOP-62 NSCLC; 106% in the assay on NCI-H460 lung; 91.1% in the assay with NCI-H522 lung; 99.9% in the assay on A549/ATCC NSCLC. For the same compound, the growth in the assay with 786-0 renal is 105%; in the assay with COLO 205 colon, 103%.

On to `CSc1nc2c(c(=O)n1C)CN(Cc1ccccc1)C(=O)CN2`, for which the growth with NCI-H23 lung is 93.5%; with NCI-H226 lung it was 96%; in the assay on HOP-62 NSCLC, 82.7%; in the assay with NCI-H460 lung, 106%; in the assay on NCI-H522 lung it was 79.6%; in the assay with A549/ATCC NSCLC, 91%. Also, the growth is 91.9% in the assay with 786-0 renal and 113% in the assay on COLO 205 colon.

`O=C1CC(=O)N(C(=O)c2nn(-c3ccc(Cl)cc3)cc2O)N1`: the growth is 39.3% in the assay with NCI-H23 lung; 43.1% in the assay on NCI-H226 lung; 38.8% in the assay on HOP-62 NSCLC; 27.4% in the assay with NCI-H460 lung; 5.35% (active) with NCI-H522 lung; 44.5% in the assay on A549/ATCC NSCLC. Further, the growth in the assay on 786-0 renal is 50.7%; in the assay with COLO 205 colon, -13.4% (active).

Turning to `O=C1CC(SC(=S)C2CCCC2=O)C(=O)N1` (stereo not given), the growth in the assay on NCI-H23 lung is 98.4%; in the assay on NCI-H226 lung, 92.4%; in the assay with HOP-62 NSCLC it was 106%; in the assay with NCI-H460 lung, 104%; with NCI-H522 lung it was 109%; with A549/ATCC NSCLC it was 101%. For the same compound, the values for the growth in the assay on 786-0 renal and in the assay with COLO 205 colon were 95.7% and 116%, respectively.

On to `Cc1cc(Cl)ccc1Nc1nc(C(F)(F)F)ccc1C(=O)N/N=C/c1c(Cl)cccc1Cl`, for which the growth in the assay with NCI-H23 lung is 19%; with NCI-H226 lung, 7.42% (active); in the assay on HOP-62 NSCLC, -4.74% (active); in the assay with NCI-H460 lung, 1.31% (active); in the assay with NCI-H522 lung, -16.7% (active); in the assay with 786-0 renal, -63.5% (active). Besides, in the assay with COLO 205 colon, the growth was -52.8% (active).

For the compound `COc1ccc(/C=C2\CCCC3C2=Nc2ccccc2NC3c2ccc(OC)cc2)cc1` (stereo not given), the growth in the assay with NCI-H23 lung was 78.7%; in the assay with NCI-H226 lung, 94.9%; with HOP-62 NSCLC, 128%; in the assay with NCI-H460 lung, 94.8%; in the assay with NCI-H522 lung it was 6.67% (active); in the assay with A549/ATCC NSCLC, 88.5%. Further, the growth in the assay with 786-0 renal is 101%; with COLO 205 colon, 116%.

Regarding `O=C(CCC(C(=O)c1ccccc1)c1ccccc1)c1ccccc1` (stereo not given), the growth in the assay on NCI-H23 lung was 78.6%; in the assay on NCI-H226 lung it was 83.1%; in the assay on HOP-62 NSCLC, 76.8%; in the assay with NCI-H460 lung, 76.2%; in the assay on NCI-H522 lung it was 3.51% (active); in the assay on A549/ATCC NSCLC, 61.9%. Further, the results for the growth with 786-0 renal and with COLO 205 colon were 82.7% and 79.7%, respectively.

`COc1cc2c(Nc3ccc(-c4ccc(N)cc4)cc3)ncnc2c(OC)c1OC`: the growth in the assay with NCI-H23 lung is 70.6%; with NCI-H226 lung it was 78.6%; with HOP-62 NSCLC, 85.9%; in the assay on NCI-H460 lung, 19.9%; in the assay with NCI-H522 lung it was 48.6%; in the assay on A549/ATCC NSCLC it was 29.2%. Moreover, the growth in the assay on 786-0 renal was 48%; with COLO 205 colon, 19.8%.

On to `O=C(CNc1nnc(-c2cccnc2SCc2ccccc2)s1)Nc1nc(Cl)cc(Cl)n1`, for which the growth in the assay with NCI-H23 lung is 112%; with NCI-H226 lung, 107%; with HOP-62 NSCLC it was 95.4%; with NCI-H460 lung, 123%; with NCI-H522 lung, 102%.

For the compound `O=C1/C(=C/c2ccc([N+](=O)[O-])s2)Oc2cc(Cl)ccc21`, the growth with NCI-H23 lung is 14.7%; in the assay on NCI-H226 lung it was 81.2%; in the assay with HOP-62 NSCLC, 31.6%; with NCI-H460 lung, 1.6% (active); in the assay on NCI-H522 lung it was -78.2% (active); with A549/ATCC NSCLC it was 4.06% (active). The figures for the growth in the assay on 786-0 renal and in the assay on COLO 205 colon were 14.3% and -28.3% (active), respectively.

For the compound `O=[N+]([O-])c1ccc(/C(=C/c2ccccc2)[n+]2ccccc2)cc1`, the growth in the assay on NCI-H23 lung is 113%; with NCI-H226 lung it was 105%; in the assay with HOP-62 NSCLC, 110%; in the assay on NCI-H460 lung, 103%; with A549/ATCC NSCLC, 99.7%; in the assay on 786-0 renal, 104%. Moreover, the growth in the assay with COLO 205 colon is 114%.

Consider `CC1=NN(C(=O)c2nn(-c3ccc(Cl)cc3)cc2O)C(=O)C1`, for which the growth is 52.5% in the assay on NCI-H23 lung; 40.3% with NCI-H226 lung; 44.1% in the assay with HOP-62 NSCLC; 24% in the assay on NCI-H460 lung; 42.3% with NCI-H522 lung; 45.6% with A549/ATCC NSCLC. The growth with 786-0 renal was 56.5%; with COLO 205 colon, 53%.

For the compound `O=C1/C=C/[C@@H](O)[C@@H]2C[C@@H](O)C[C@H]2/C=C/CCC[C@H](CCc2ccc(C(F)(F)F)cc2)O1`, the growth in the assay on NCI-H23 lung was -10.5% (active); in the assay on NCI-H226 lung, 0.477% (active); in the assay on HOP-62 NSCLC, -4.15% (active); in the assay on NCI-H460 lung it was 9.42% (active); in the assay with NCI-H522 lung, -58.5% (active); in the assay with A549/ATCC NSCLC it was 8.38% (active).

In the case of `NC1=NC(c2ccccc2)C2=C(N1)/C(=C/c1ccccc1)CCC2` (stereo not given), the growth in the assay with NCI-H23 lung is 78.1%; in the assay with NCI-H226 lung it was 109%; with HOP-62 NSCLC, 114%; in the assay with NCI-H460 lung, 98.9%; in the assay with NCI-H522 lung, 48.4%; in the assay with A549/ATCC NSCLC, 87%. Besides, the growth with 786-0 renal is 101%; in the assay with COLO 205 colon, 112%.

For `COc1cc2cc(Oc3ccc(NC(=O)c4ccccc4)cc3)c(C)nc2cc1OC`, the growth in the assay with NCI-H23 lung was 83.5%; with NCI-H226 lung, 9.16% (active); in the assay with HOP-62 NSCLC, 43.8%; with NCI-H460 lung, 94.8%; with NCI-H522 lung, 7.6% (active); in the assay on A549/ATCC NSCLC, 89.6%. Further, the growth is 118% with 786-0 renal and 109% in the assay with COLO 205 colon.
